Experiments:
Assay in all cases: DAPPL (digital affinity profiling via proximity ligation, sequencing); 10 mM Tris-HCl pH 7.5, 50 mM NaCl, 1 mM DTT, 4% glycerol, room temperature, 30 min; GST-TFs on glutathione beads, 16-mer random dsDNA library, 0.1% formaldehyde crosslink after washing; high values mean tight binding
[1] = molecular target: T1, FLI1 (Homo sapiens, UniProt Q01543 1-452); conditions: protein: recombinant; tags: N-terminal GST; dsDNA, one strand shown
T1 sequence: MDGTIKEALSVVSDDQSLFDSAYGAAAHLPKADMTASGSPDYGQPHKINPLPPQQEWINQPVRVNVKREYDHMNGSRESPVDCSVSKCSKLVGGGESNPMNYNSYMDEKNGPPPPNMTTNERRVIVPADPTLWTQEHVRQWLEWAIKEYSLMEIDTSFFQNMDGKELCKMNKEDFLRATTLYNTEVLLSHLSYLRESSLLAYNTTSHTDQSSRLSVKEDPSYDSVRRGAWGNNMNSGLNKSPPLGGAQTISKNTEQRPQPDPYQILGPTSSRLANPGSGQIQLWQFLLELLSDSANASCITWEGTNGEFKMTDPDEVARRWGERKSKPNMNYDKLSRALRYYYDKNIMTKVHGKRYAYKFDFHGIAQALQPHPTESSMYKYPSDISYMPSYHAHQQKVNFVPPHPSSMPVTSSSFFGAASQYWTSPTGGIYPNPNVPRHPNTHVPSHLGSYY
Procedure, shortened: (§1)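 Sequencing on an Illumina NextSeq500 followed washing, crosslinking with 0.1% formaldehyde, proximity ligation (BsaI/T4 ligase, 1 h, 37 °C) and PCR amplification of pools that had been incubated for 30 min at room temperature with 200 nmole of a random double-stranded 16-mer DNA library in Tris/NaCl/DTT/glycerol buffer. Each pool held DNA-barcoded human transcription factors, expressed in yeast as GST fusions and captured on glutathione beads, plus a tag-only sample. Binding signal is a hexamer's read frequency for a factor divided by its frequency in the tag-only sample.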

[2] = molecular target: T2, ELK1 (Homo sapiens, UniProt P19419 1-428); conditions: protein: recombinant; tags: N-terminal GST; dsDNA, one strand shown
T2 sequence: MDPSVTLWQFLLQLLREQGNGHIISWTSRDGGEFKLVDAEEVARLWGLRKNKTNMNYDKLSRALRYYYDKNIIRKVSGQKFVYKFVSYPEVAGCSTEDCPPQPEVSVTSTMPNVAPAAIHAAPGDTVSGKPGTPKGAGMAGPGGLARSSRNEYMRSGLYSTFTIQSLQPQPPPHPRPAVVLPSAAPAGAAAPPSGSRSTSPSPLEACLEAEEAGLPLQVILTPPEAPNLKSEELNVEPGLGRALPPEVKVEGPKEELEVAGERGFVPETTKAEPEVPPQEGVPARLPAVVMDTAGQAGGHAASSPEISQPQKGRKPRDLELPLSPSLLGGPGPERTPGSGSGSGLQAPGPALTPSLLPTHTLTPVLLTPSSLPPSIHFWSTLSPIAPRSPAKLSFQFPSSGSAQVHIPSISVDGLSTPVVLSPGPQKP
Procedure, shortened: as §1

[3] = molecular target: T3, GABPA (Homo sapiens, UniProt Q06546 1-454); conditions: protein: recombinant; tags: N-terminal GST; dsDNA, one strand shown
T3 sequence: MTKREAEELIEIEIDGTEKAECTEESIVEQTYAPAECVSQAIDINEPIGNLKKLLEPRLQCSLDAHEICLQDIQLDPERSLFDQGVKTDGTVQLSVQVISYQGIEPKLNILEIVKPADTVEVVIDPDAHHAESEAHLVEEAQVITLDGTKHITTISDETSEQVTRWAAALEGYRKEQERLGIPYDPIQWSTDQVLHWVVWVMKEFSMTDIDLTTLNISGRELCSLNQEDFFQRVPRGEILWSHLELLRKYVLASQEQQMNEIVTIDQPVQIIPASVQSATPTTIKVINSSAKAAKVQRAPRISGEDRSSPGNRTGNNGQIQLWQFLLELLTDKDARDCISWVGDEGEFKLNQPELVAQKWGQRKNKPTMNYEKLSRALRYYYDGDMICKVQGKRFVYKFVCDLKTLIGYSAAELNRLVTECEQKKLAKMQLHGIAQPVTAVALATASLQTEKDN
Procedure, shortened: as §1

[4] = molecular target: T4, ERG (Homo sapiens, UniProt P11308 1-479); conditions: protein: recombinant; tags: N-terminal GST; dsDNA, one strand shown
T4 sequence: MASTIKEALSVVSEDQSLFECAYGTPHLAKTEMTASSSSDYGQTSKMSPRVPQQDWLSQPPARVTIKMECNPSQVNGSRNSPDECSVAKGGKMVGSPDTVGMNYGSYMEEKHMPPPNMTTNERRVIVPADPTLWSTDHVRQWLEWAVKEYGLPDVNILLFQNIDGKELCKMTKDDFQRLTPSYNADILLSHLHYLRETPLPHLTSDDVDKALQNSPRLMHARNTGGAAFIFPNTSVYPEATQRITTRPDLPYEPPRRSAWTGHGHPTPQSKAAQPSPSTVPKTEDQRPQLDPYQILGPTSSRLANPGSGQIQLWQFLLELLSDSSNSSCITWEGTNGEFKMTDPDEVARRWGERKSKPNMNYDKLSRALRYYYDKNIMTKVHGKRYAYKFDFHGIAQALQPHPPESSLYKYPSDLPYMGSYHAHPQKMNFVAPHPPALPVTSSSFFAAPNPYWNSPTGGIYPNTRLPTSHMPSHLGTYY
Procedure, shortened: as §1

[5] = molecular target: ELF1 (Homo sapiens, UniProt P32519 1-619); conditions: protein: recombinant; tags: N-terminal GST; dsDNA, one strand shown
Procedure, shortened: as §1

[6] = molecular target: T5, EHF (Homo sapiens, UniProt Q9NZC4 1-300); conditions: protein: recombinant; tags: N-terminal GST; dsDNA, one strand shown
T5 sequence: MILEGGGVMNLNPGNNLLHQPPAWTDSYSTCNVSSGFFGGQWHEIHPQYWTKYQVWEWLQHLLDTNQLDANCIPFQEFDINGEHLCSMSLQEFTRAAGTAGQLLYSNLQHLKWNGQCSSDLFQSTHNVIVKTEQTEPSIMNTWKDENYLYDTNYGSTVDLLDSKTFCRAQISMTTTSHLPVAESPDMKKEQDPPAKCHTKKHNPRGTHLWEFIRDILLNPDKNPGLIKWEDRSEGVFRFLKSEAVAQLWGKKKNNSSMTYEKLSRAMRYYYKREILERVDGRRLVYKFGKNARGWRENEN
Procedure, shortened: as §1

[7] = molecular target: SPI1 (Homo sapiens, UniProt P17947 1-270); conditions: protein: recombinant; tags: N-terminal GST; dsDNA, one strand shown
Procedure, shortened: as §1

[8] = molecular target: SPIB (Homo sapiens, UniProt Q01892 1-262); conditions: protein: recombinant; tags: N-terminal GST; dsDNA, one strand shown
Procedure, shortened: as §1

[9] = molecular target: T6, ELK3 (Homo sapiens, UniProt P41970 1-407); conditions: protein: recombinant; tags: N-terminal GST; dsDNA, one strand shown
T6 sequence: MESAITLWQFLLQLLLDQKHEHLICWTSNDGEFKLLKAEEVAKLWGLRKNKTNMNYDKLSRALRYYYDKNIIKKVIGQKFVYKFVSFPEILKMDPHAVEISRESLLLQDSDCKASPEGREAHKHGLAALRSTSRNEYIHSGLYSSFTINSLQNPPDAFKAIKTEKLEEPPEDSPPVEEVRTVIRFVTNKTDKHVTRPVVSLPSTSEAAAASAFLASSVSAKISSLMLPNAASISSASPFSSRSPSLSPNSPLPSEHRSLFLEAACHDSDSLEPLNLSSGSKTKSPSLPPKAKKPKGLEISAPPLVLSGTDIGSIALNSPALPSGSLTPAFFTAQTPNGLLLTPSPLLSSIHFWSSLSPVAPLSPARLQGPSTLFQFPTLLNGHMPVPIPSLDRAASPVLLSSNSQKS
Procedure, shortened: as §1

[10] = molecular target: T7, FEV (Homo sapiens, UniProt Q99581 1-238); conditions: protein: recombinant; tags: N-terminal GST; dsDNA, one strand shown
T7 sequence: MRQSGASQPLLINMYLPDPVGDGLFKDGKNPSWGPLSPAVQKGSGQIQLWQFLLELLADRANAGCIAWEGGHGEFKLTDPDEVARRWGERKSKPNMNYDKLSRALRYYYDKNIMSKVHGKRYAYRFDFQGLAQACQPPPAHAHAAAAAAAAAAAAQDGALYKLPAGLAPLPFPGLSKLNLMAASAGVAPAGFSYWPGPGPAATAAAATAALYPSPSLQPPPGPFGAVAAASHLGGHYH
Procedure, shortened: as §1

[11] = molecular target: ETV5 (Homo sapiens, UniProt P41161 1-510); conditions: protein: recombinant; tags: N-terminal GST; dsDNA, one strand shown
Procedure, shortened: as §1

[12] = molecular target: HSF1 (Homo sapiens, UniProt Q00613 1-529); conditions: protein: recombinant; tags: N-terminal GST; chain copies: 3; dsDNA, one strand shown
Procedure, shortened: as §1

[13] = molecular target: T8, SPIC (Homo sapiens, UniProt Q8N5J4 1-248); conditions: protein: recombinant; tags: N-terminal GST; dsDNA, one strand shown
T8 sequence: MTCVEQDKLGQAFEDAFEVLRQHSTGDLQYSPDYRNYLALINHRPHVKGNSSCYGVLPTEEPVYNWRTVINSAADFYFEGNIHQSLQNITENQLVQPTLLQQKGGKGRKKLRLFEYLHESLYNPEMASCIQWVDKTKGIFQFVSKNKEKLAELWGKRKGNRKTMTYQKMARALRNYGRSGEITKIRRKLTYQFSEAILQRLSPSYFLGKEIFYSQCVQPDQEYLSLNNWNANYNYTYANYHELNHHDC
Procedure, shortened: as §1

[14] = molecular target: ELF4 (Homo sapiens, UniProt Q99607 1-663); conditions: protein: recombinant; tags: N-terminal GST; dsDNA, one strand shown
Procedure, shortened: as §1

[15] = molecular target: T9, ELK4 (Homo sapiens, UniProt P28324-2 1-405); conditions: protein: recombinant; tags: N-terminal GST; dsDNA, one strand shown
T9 sequence: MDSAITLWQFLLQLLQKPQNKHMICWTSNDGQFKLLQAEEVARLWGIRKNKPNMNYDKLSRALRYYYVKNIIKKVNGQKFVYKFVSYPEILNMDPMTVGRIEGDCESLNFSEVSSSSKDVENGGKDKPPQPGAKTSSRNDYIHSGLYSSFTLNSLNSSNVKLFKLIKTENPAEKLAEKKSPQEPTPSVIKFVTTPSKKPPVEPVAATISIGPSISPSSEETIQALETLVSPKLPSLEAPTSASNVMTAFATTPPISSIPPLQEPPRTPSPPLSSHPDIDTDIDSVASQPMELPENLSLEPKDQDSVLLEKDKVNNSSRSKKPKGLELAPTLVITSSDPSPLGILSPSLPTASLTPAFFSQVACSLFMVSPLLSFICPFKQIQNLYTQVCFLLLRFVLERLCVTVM
Procedure, shortened: as §1

[16] = molecular target: T10, ETV2 (Homo sapiens, UniProt O00321 1-342); conditions: protein: recombinant; tags: N-terminal GST; dsDNA, one strand shown
T10 sequence: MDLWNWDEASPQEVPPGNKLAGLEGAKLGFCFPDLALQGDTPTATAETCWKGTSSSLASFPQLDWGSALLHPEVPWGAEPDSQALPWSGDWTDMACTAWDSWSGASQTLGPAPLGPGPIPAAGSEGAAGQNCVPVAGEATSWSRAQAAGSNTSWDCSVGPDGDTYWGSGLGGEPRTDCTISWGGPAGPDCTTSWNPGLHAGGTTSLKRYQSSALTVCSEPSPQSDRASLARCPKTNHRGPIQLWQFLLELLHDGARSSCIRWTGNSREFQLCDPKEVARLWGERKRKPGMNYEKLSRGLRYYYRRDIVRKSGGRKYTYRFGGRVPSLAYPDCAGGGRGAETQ
Procedure, shortened: as §1

[17] = molecular target: T11, ELF3 (Homo sapiens, UniProt P78545 1-371); conditions: protein: recombinant; tags: N-terminal GST; dsDNA, one strand shown
T11 sequence: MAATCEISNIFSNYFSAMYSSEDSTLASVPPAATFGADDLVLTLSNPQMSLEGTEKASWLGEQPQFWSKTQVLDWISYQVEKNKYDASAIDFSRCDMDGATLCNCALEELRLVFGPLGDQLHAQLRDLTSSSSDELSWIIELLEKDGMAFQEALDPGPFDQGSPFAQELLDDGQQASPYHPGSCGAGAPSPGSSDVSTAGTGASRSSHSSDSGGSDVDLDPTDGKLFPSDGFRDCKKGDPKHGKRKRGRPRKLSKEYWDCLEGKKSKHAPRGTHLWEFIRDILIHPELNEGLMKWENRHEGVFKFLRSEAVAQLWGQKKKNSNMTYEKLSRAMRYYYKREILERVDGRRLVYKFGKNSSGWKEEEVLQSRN
Procedure, shortened: as §1

[18] = molecular target: CRX (Homo sapiens, UniProt O43186 1-299); conditions: protein: recombinant; tags: N-terminal GST; dsDNA, one strand shown
Procedure, shortened: as §1

[19] = molecular target: ETV1 (Homo sapiens, UniProt P50549 1-477); conditions: protein: recombinant; tags: N-terminal GST; dsDNA, one strand shown
Procedure, shortened: as §1

ELF4, sequence (Q99607 whole entry): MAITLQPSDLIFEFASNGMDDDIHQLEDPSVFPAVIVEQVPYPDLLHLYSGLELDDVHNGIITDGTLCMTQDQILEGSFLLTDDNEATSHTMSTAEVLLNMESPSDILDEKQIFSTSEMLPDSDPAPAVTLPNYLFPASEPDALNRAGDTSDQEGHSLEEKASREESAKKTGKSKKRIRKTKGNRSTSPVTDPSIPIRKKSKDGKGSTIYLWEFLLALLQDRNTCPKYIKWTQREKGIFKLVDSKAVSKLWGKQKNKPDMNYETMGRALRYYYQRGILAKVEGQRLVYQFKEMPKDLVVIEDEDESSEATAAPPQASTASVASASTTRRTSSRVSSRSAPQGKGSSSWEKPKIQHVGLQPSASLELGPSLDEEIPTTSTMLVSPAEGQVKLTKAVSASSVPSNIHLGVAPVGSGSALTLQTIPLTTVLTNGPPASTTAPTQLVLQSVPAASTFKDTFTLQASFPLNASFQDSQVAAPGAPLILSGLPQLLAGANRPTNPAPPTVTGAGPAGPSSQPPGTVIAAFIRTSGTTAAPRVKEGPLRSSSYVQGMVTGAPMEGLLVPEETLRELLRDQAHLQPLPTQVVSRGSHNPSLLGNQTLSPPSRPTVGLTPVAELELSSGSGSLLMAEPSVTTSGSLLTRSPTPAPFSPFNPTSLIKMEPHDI
CRX, sequence (O43186 whole entry): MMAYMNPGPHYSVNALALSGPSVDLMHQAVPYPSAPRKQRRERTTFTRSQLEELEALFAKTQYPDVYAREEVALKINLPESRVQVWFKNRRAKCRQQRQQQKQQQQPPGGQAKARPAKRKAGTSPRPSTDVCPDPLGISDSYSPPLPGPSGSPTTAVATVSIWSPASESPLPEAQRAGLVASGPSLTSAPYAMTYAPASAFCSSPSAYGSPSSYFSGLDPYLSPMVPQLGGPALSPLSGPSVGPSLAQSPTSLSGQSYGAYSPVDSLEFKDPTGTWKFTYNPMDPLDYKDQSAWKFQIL
ETV5, sequence (P41161 whole entry): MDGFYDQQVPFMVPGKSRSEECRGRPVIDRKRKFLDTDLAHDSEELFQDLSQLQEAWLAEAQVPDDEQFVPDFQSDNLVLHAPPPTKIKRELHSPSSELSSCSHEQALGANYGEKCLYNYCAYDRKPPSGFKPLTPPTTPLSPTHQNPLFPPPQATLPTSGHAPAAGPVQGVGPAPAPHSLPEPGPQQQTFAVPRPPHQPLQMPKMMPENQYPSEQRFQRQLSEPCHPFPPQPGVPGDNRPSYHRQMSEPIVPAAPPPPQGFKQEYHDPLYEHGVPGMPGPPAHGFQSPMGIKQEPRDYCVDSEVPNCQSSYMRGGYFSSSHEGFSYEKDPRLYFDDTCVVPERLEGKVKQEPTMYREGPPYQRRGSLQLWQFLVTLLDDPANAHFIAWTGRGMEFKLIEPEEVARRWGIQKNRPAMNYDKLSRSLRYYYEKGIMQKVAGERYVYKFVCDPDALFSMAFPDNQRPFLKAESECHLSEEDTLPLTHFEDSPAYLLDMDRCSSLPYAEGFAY
SPIB, sequence (Q01892 whole entry): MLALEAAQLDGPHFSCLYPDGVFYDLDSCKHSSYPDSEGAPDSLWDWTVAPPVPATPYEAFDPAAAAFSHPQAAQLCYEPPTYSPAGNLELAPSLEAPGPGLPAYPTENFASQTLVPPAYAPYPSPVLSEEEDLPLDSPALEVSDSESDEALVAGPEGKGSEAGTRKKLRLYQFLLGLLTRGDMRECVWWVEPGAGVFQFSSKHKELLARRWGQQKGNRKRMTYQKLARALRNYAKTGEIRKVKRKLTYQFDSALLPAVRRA
ELF1, sequence (P32519 whole entry): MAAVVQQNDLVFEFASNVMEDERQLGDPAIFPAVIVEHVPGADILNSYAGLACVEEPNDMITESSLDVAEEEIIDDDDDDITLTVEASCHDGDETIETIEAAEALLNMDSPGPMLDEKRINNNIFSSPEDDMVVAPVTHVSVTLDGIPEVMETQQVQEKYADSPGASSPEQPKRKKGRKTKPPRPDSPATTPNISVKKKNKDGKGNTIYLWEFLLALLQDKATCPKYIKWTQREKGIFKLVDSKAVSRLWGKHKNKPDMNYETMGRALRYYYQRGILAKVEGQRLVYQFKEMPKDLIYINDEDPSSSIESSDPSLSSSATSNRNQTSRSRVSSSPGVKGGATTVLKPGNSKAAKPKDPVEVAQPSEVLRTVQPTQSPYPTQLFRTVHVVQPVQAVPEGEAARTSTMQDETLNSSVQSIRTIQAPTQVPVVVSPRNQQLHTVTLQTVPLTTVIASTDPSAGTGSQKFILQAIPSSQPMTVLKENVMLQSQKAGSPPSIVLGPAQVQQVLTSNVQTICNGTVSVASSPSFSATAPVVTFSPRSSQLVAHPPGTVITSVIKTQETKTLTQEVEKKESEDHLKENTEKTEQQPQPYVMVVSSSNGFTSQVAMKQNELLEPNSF
HSF1, sequence (Q00613 whole entry): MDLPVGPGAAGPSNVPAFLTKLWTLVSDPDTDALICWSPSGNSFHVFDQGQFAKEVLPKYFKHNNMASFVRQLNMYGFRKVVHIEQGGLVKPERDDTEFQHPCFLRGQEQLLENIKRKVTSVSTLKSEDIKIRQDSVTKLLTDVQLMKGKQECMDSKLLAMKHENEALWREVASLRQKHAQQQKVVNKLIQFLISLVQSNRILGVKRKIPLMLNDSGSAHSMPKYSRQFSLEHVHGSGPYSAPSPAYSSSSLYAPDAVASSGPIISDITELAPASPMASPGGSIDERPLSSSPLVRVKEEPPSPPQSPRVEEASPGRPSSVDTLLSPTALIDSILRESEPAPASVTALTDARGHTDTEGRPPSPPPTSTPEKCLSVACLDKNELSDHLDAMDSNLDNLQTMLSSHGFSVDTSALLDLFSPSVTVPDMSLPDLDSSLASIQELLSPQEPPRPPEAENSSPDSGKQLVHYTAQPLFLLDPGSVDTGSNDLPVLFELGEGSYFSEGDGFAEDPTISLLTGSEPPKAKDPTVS
ETV1, sequence (P50549 whole entry): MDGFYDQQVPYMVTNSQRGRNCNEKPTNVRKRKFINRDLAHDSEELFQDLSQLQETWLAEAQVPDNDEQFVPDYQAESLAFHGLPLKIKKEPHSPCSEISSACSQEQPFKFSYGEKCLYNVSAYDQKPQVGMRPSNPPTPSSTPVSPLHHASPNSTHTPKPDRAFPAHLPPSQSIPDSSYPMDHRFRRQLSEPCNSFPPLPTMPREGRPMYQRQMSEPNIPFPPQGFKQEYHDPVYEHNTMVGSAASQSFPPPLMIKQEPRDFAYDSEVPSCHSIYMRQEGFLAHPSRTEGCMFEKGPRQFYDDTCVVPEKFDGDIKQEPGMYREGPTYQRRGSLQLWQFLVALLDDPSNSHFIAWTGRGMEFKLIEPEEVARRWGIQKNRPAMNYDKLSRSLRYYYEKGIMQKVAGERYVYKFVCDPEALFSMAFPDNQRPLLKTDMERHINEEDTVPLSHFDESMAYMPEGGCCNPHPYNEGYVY

ACTTGC
binding signal [1]: 1.46 fold enrichment (6-mer frequency, TF over GST control) | binding signal [2]: 1.48 fold enrichment (6-mer frequency, TF over GST control) | binding signal [3]: 1.42 fold enrichment (6-mer frequency, TF over GST control) | binding signal [4]: 1.41 fold enrichment (6-mer frequency, TF over GST control) | binding signal [5]: 1.37 fold enrichment (6-mer frequency, TF over GST control) | binding signal [6]: 1.52 fold enrichment (6-mer frequency, TF over GST control) | binding signal [7]: 1.54 fold enrichment (6-mer frequency, TF over GST control) | binding signal [8]: 1.35 fold enrichment (6-mer frequency, TF over GST control) | binding signal [9]: 1.35 fold enrichment (6-mer frequency, TF over GST control) | binding signal [10]: 1.4 fold enrichment (6-mer frequency, TF over GST control) | binding signal [11]: 1.49 fold enrichment (6-mer frequency, TF over GST control) | binding signal [12]: 1.25 fold enrichment (6-mer frequency, TF over GST control) | binding signal [13]: 1.36 fold enrichment (6-mer frequency, TF over GST control) | binding signal [14]: 1.47 fold enrichment (6-mer frequency, TF over GST control) | binding signal [15]: 1.44 fold enrichment (6-mer frequency, TF over GST control) | binding signal [16]: 1.36 fold enrichment (6-mer frequency, TF over GST control) | binding signal [17]: 1.79 fold enrichment (6-mer frequency, TF over GST control) | binding signal [18]: 1.12 fold enrichment (6-mer frequency, TF over GST control) | binding signal [19]: 1.37 fold enrichment (6-mer frequency, TF over GST control)

Source: paper PMC7862700, “An all-to-all approach to the identification of sequence-specific readers for epigenetic DNA modifications on cytosine”
